Hits are enriched below; roughly 2.4% of the tested compounds scored in any of these assays.
Pol iota inh – DNA polymerase iota (human) inhibition | Q9UNA4 | Pol iota fluorescent replication assay, 10 min | Potency, µM (titrated, usually from 115 µM), inactives show at the top dose activity, negative = inhibition, hits mostly inhibitors | hit rate 1% among 390,000 | AID 588590
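Pol iota at 10 nM preincubated 15 min with compounds at room temperature; reaction started with fluorescent substrate, 50 nM final. Fluorescence read kinetically at 0 and 10 min; buffer-only wells as negative control.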
POLH inh – inhibitors of human DNA polymerase eta. hit rate 1.2% among 390,000. recombinant Pol eta, fluorescent DNA replication assay. AID 588591. Potency, µM (series often up to 114 µM), for inactives: at the highest dose activity change, negative = inhibition, usual class: inhibitors. Q9Y253; also: % is scaled to controls: 0 for no effect and ±100 for the full control effect
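Pol eta (10 nM) was preincubated with compounds for 15 min at room temperature, after which fluorescent replication substrate (50 nM final) was added to start the reaction. Fluorescence was read kinetically at 0 and 10 min.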
POLK inh – inhibitors of human DNA polymerase kappa; Q9UBT6; purified Pol kappa, fluorescent DNA synthesis assay, 10 min; Potency, µM (titrated, usually from 107 µM), without a hit: at the top dose activity, negative = inhibition, hits mostly inhibitors; hit rate 0.53% among 400,000; AID 588579; also: % is scaled to controls: 0 for no effect and ±100 for the full control effect
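Kinetic fluorescence readout at 0 and 10 min followed reaction start with substrate at 50 nM final. Beforehand, enzyme (10 nM Pol kappa) stood 15 min with compound at room temperature; buffer-only wells were negative controls.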
Pol beta inh – blocks human DNA polymerase beta activity; P06746; Pol beta primer extension/strand displacement, fluorescence kinetic; Potency, µM (titrated, usually from 114 µM), without a hit: top-dose activity change, negative = inhibition, hits mostly inhibitors; hit rate 1.3% among 340,000; AID 485314; also: % is scaled to controls: 0 for no effect and ±100 for the full control effect
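Values derive from four-parameter Hill fits of normalized kinetic data: reads at 0 and 10 min following addition of 50 nM substrate to 10 nM Pol beta preincubated 15 min with compound.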
TDP1 inh – inhibitors of human tyrosyl-DNA phosphodiesterase TDP1; Q9NUW8; recombinant TDP1, AlphaScreen DNA substrate cleavage; Potency, µM (highest dose often 130 µM), without a hit: at the highest dose activity change, negative = inhibition, usual class: inhibitors; hit rate 0.28% among 350,000; AID 485290; also: % is scaled to controls: 0 for no effect and ±100 for the full control effect; nearly all actives have a fitted effect of over 40% in size
Target sequence (Q9NUW8 whole entry, looked up): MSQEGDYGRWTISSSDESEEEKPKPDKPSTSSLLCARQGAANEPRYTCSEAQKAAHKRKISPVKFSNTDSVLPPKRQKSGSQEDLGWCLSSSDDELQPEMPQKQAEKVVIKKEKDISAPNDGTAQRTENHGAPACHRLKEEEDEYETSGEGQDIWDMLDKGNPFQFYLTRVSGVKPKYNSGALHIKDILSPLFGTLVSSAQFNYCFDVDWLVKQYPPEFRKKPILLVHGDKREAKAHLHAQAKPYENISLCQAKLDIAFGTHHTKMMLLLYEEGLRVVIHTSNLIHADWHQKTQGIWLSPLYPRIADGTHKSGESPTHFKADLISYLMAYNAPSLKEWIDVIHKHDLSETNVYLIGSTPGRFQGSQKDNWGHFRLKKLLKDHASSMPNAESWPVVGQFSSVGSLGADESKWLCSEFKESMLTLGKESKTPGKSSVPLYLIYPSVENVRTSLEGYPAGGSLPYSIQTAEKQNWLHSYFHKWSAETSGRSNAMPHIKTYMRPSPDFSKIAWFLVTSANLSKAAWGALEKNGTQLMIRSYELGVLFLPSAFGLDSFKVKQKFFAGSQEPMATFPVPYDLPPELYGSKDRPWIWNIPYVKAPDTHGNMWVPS
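Recombinant E. coli-expressed Tdp1 (1 nM) preincubated with compound 15 min at RT, then 5'-biotin/3'-phosphotyrosine-FITC DNA substrate (15 nM) added for 5 min. AlphaScreen beads (10 ug/ml) added, 10 min RT; tyrosine-FITC cleavage read as signal loss.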
FEN1 inhibitor – inhibitors of human flap endonuclease 1. Potency, µM (top dose mostly 114 µM), inactives show at the top dose activity change, negative = inhibition, hits mostly inhibitors. hit rate 0.35% among 390,000. P39748. Recombinant FEN1 flap cleavage, fluorescence, 15 min; also: % is scaled to controls: 0 for no effect and ±100 for the full control effect; nearly all actives have a fitted effect of over 65% in size
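Recombinant FEN1 (10 nM) was preincubated with pin-transferred compounds for 15 min at room temperature, then flap DNA substrate (50 nM final) was added. Plates were read at 0 and 15 min, and normalized concentration–response data were fitted to a four-parameter Hill equation.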
* marks the source's active call; other numbers are inactive results; ? = inconclusive; / = no result given; [ ] = another dose, or the depositor's remark. Calls follow the shape of the dose curve; as a rule, active = well fitted curve in the direction sought with a large enough effect; inconclusive = small, poorly fitted or top-dose-only effect, or another doubt; inactive = no such curve, though single readings can be large; an effect the other way counts as inactive or inconclusive. Potency is read from the fitted curve at half-maximal effect.

SMILES | Pol iota inh | POLH inh | POLK inh | Pol beta inh | TDP1 inh | FEN1 inhibitor
CC(=O)c1cccc(NC(=O)CSc2nc(C3CC3)nc3ccccc23)c1 | 25µM* | -18% | -35% | ? | -5% | -23%
CNc1nc(NCc2ccccc2)c2ccccc2n1 | 70% | -6% | -6% | 6% | / | -3%
COc1ccc(NC(=O)COC(=O)c2cc3c(s2)CCC3)cc1 | 32µM* | 45µM* | ? | / | 14µM* | 9%
O=C(N/N=C/c1cccc(O)c1)c1ccc(-n2cnnn2)cc1 | ? | -14% | -10% | / | -10% | 0%
Fc1cccc(-n2cc(-c3ccccc3)c3c(=S)nc[nH]c32)c1 | 29% | -7% | 18% | 1% | 1% | 6%
CCC(=O)OC1C(N(C)C)CC(C)O[C@H]1O[C@H]1[C@H](C)[C@@H](O[C@H]2CC(OC)[C@@H](O)C(C)O2)[C@H](C)C(=O)O[C@@H](CC)[C@](C)(O)[C@@H](O)[C@H](C)C(=O)[C@@H](C)C[C@]1(C)O (stereo not given in full) | / | / | 3%[19.4 µM] | / | / | /
CC1CN(C(=O)COC(=O)/C=C/c2ccccc2)CC(C)O1 (stereo not given) | / | 0% | / | / | / | /
O=C(NCc1ccco1)c1ccc(Cn2cc([N+](=O)[O-])cn2)o1 | 11% | 0% | -13% | 3% | -3% | -1%
CC(C)c1ccc(NC(=O)CSc2nc(=O)n(Cc3cccnc3)c3c2CCC3)cc1 | 1% | -6% | -12%[60.1 µM] | 1% | -5% | 11%
COc1cc(/C=N/NC(=O)c2cncc(Br)c2)ccc1OC(=O)c1ccc2c(c1)OCO2 | / | / | / | 6% | -8% | /
CCOc1ccccc1CNc1ccc(O)cc1 | 7.1µM* | 50µM* | -15% | 3% | 5% | -10%
CN(CC(=O)Nc1cccc(F)c1)C(=O)c1ccc(N2C(=O)c3ccccc3C2=O)cc1 | 2% | -18% | -5% | / | -1% | 2%
CC(=O)OCC(=O)N1N=C(c2ccc3ccccc3c2)CC1c1ccccc1 (stereo not given) | 55% | -14% | -9% | -6% | 1% | 0%
CC(C)C(C)N(Cc1cccc(C(=O)O)c1)C(=O)c1ccc2ccccc2n1 (stereo not given) | 22µM* | -12% | -16% | / | / | 18%
O=c1cc(COc2ncnc3c(Cl)cc(Cl)cc23)nc2sccn12 | ? | 0% | -24% | ? | 6% | 11%
CCc1ccc(N=C2NC(=O)CC(C(=O)Nc3ccc(OC)cc3)S2)cc1 (stereo not given) | -8% | ? | -17% | 18µM* | / | -2%
Cc1nnc(N/N=C/c2ccccc2F)n1N | ? | -21% | -4%[60.1 µM] | 26% | / | 14%
Nc1nc(N)nc(-c2cccc(Cl)c2Cl)n1 | 16% | 2% | -20% | / | -3% | -10%
CC(=O)N1c2ccc(S(=O)(=O)NCC3CCC(C(=O)N4CCC(C)CC4)CC3)cc2CC1C (stereo not given) | 79µM* | -14% | -14% | 23% | 9% | -9%
CC1(OC(=O)C2CCCC2)C(=O)C=C2C=C(c3ccsc3)OC=C2C1=O (stereo not given) | 45µM* | 32µM* | ? | 35µM* | -7% | ?
Nc1c(C(=O)Nc2ccccc2Cl)c2ccccn2c1C(=O)c1ccc(Cl)cc1 | -7% | / | -3% | 13% | 3% | 18%
N#C/C(=C(/O)CSc1nnc(Cc2cccs2)n1C1CCCCC1)c1nc2ccccc2[nH]1 | ? | 25µM* | ? | 18µM* | 1% | -5%
Oc1ccc(N=Cc2ccc(O)c(O)c2)cc1 | 13µM* | 3.2µM* | 45µM* | ? | 0% | ?
CCCCCC(=O)N1C[C@H](O)[C@@H](n2cc(COC(=O)c3ccccc3)nn2)C[C@@H]1c1ccc(OC)cc1 | / | -26% | / | / | / | /
O=C(/C=C/c1ccco1)Nc1ccc2nc3n(c(=O)c2c1)CCCC3 | 71µM* | 16% | -7% | -21% | 5% | -18%
SMILES | Pol iota inh | POLH inh | POLK inh | Pol beta inh | TDP1 inh | FEN1 inhibitor
Cc1cc(-c2nn3c(-c4ccccc4)nnc3s2)c2ccccc2n1 | 79µM* | 6% | 2% | ? | -3% | -12%
O=C(O)/C(=C\c1cccc(O)c1)c1ccc(S(=O)(=O)N2CCCC2)s1 | ? | 35µM* | ? | / | / | -1%
COc1ccccc1OCC(=O)OCC(=O)Nc1sccc1C(N)=O | ? | 25µM* | -32% | ? | -1% | -1%
O=C(NC1CCCCCC1)c1ccco1 | 32µM* | -4% | 89µM* | 5% | 5% | -17%
O=c1c(S(=O)(=O)c2ccccc2)cn(Cc2ccc(F)cc2)c2cc(N3CCOCC3)c(F)cc12 | -3% | -14% | -2% | 1% | 4% | 1%
CC1=C/C(=C(\c2cc(C)c(O)c(Br)c2)c2ccccc2S(=O)(=O)O)C=C(Br)C1=O | ? | ? | -41% | ? | 15% | ?
CC(C)c1ccc(Cn2cnc3c(cnn3C(C)(C)C)c2=O)cc1 | -7% | / | 0% | / | / | -18%
CC(=O)Nc1ccc(C(=O)OCC(=O)NCc2cccs2)cc1 | 2% | -9% | -9% | / | 0% | -10%
CC(NC(=O)COC(=O)c1ccc([N+](=O)[O-])s1)c1ccccc1 (stereo not given) | ? | ? | -25% | 16µM* | 2% | -23%
CCOC(=O)N1CCN(C(=O)c2ccc3c(c2)NC(=O)/C(=C\c2ccc(OC)c(OC)c2)S3)CC1 | 18µM* | -7% | 25µM* | -19% | 2% | ?
c1cc2[nH]snc2c2nc(C3CC3)nc12 | ? | 79µM* | -8% | 4% | 2% | ?
COC(=O)CCCC1=CC2=CC(=O)C(C)(OC(=O)C3CCCC3)C(=O)C2=CO1 (stereo not given) | 22µM* | 20µM* | ? | 45µM* | -1% | ?
c1ccc(Nc2c(-c3c[nH]c4ccccc34)nc3ccccn23)cc1 | -6% | -7% | 2% | 10% | 9% | -18%
O=C(NCc1ccc(F)cc1)n1c(-c2ccccc2)c(P(=S)(c2ccccc2)c2ccccc2)c2ccccc21 | / | / | / | / | -2% | /
COc1ccc(-c2nc(CS(=O)CC(=O)NCc3ccco3)c(C)o2)cc1 (stereo not given) | 8% | -13% | -1% | 3% | 4% | -4%
O=C(C1CCC(Cn2c(=O)c3sccc3n(Cc3ccc(F)cc3)c2=O)CC1)N1CCOCC1 (stereo not given) | -3% | -14% | 25% | 4% | 7% | 17%
CCCN1CCC(=O)N(CCN=[N+]=[N-])CC1 | -29% | 5% | -2% | 32µM* | / | -9%
